The OligoGym collection

Molecular target: VAX1
Assay: pooled miR-30 sensor sort-seq; sequence = guide strand
Conditions: shRNA
Also: reference of the scale not given here.

Sequence | sensor-assay potency score (higher = more potent)
TTCTTTATTGTTGGTCCGGGAG | -1.06
TTCTTCTGCTTGGTGCGCCGGT | -0.49
TTCTTTTGTTTTTTTATCCCGC | -0.672
TCTCGGACCAGGATCCGGCGGC | -0.716
TTTACTTTTGTTACAATCCTCA | -0.228
TTTTGTTACAATCCTCAGCAGC | -0.447
TACTTTTGTTACAATCCTCAGC | -0.412
TTTTGTTTTTTTATCCCGCGTT | -0.396
TGGAACTCCATCTCCAGCCGAT | -1
TTGGGCAGGATGATCTCTCGGA | -0.0889
TTTGTTTTTTTATCCCGCGTTT | -0.944
TTACTTTTGTTACAATCCTCAG | -1.22

Molecular target: VDAC1
Assay: as above
Conditions: shRNA

Sequence | sensor-assay potency score (higher = more potent)
TCTGAGTGTATCCTAAACCTAT | -0.562
TCTTCCACAGTAATCTCGGTGC | -0.38
TATCCTAAACCTATCAGGCTGG | -0.545
TTTTGTTTTCAAATCAAGCTTT | -0.155
TAGTGTATTGTCGGTATTCCAT | -0.621
TAGGTGAGAAGGATGAATCGAA | 0.744
TTTGTTTTCAAATCAAGCTTTA | -0.535
TTCTCTGTAAACGTCAGGCCGT | -0.7
TTAGAGTCTGAGTGTATCCTAA | -0.253
TTCACTTTAGCCGAGAAGCAGG | -0.473
ATTCACATTAGTGTGAAGCTGG | 0.0233
TTACTGTTTCCTGCTGTCCAGG | -1.19

Molecular target: VDAC3
Assay: as above
Conditions: shRNA

Sequence | sensor-assay potency score (higher = more potent)
TTGTCTGTGTTCCATTTCTGGG | -1.15
TCTGGTAGATAGAACCTCCAAA | -0.313
TCCTTTGTTGAAGACATCCTTA | -0.879
TTCAGGTCTATCTTGACCATGC | -0.432
TCTATATCAACATTACTGCCAA | -0.2
TTCATTTCTCTTCACTTCCAGG | -0.789
TTCAATCTTCTCATTCACCTTC | 0.828
TTTCAGGTCTATCTTGACCATG | -1.45
TTATATTTGGTTTCTAGGTTGC | -0.0958
TAGAGTATTGTCTGTGTTCCAT | -0.216
TATCAGTGTAAGCATGACCAGA | -0.976
TTGGTTTTCAGGTCTATCTTGA | 0.398

Molecular target: VGLL2
Assay: as above
Conditions: shRNA

Sequence | sensor-assay potency score (higher = more potent)
TTGACTTCTCTTTACTTCTCTA | -0.415
TACTTCTCTACCACAGTCTTAG | -0.503
TAAAATCTGACAGTAGTAGTGC | 0.941
